In the library only some 11% were active in any assay of this set; here they are far more common.
NS1 inh – inhibitors of influenza NS1 protein function; Potency, µM (series often up to 46.1 µM); actives 0.4% (n = 270,000); AID 2326; calls by dose curve; also: actives are rising curves; nearly all actives have a fitted effect of over 50% in size
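Growth recovery, yeast-based: influenza A NS1 expressed in S. cerevisiae causes slow growth, and suppressors are detected by OD600. The parent strain without NS1 is used as positive control.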
Sm TGR inh – blocks Schistosoma mansoni thioredoxin glutathione reductase; Q962Y6; purified TGR, DTNB reduction, TNB absorbance 405 nm; Potency, µM (titrated, usually from 114 µM), actives largely listed as inhibitors; actives 3% (n = 360,000); also: nearly all actives have a fitted effect of over 60% in size
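First, TGR (20 nM dispensed) and NADPH were mixed with compound. Second, a 15 min room-temperature incubation followed. Third, further NADPH and then DTNB were added to start the reaction. Finally, TNB absorbance was monitored kinetically.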
AMA1 RON2 block – AMA1-RON2 (P. falciparum) interaction inhibition; AlphaScreen AMA1-biotinylated RON2 peptide binding; Potency, µM (highest dose often 58.2 µM), hits mostly inhibitors; actives 0.2% (n = 360,000); also: nearly all actives have a fitted effect of over 45% in size
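AMA1 (3D7) with his tag at 25 nM final met compounds first, then biotinylated RON2 peptide at 25 nM; detection used donor plus acceptor beads, 10 µg/mL apiece, read by AlphaScreen after 30 min at room temperature.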
Pf growth 96h – P. falciparum growth inhibition at 96 hour, primary screen for plastid delayed-death inhibitors; P. falciparum luciferase reporter growth, 96 h; Potency, µM (highest dose often 28.7 µM), hits mostly inhibitors; actives 6.9% (n = 320,000); AID 504834
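Compounds incubated with erythrocytes infected by luciferase-expressing P. falciparum (2% hematocrit, 0.05% parasitemia final) for 96 hours, 37 C in 5% CO2. Growth inhibition scored as decreased luciferase luminescence.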
Pf growth 48h – P. falciparum growth inhibition at 48 hours (one generation). P. falciparum luciferase growth in erythrocytes, 48 h. Potency, µM (titrated, usually from 28.7 µM), actives largely listed as inhibitors. actives 5.9% (n = 310,000). AID 504832
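In quantitative HTS format, infected erythrocytes bearing luciferase-reporter parasites were treated for a single generation at 37 C. Luminescence after adding detection reagent served as the growth measure.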
Hits are given with their value; 0 = inactive; ? = inconclusive; - = no result shown; ! = not active in a repeat; [ ] = dose if it differs, or a comment. Unless noted, calls follow the shape of the dose curve; as a rule, active = well fitted curve in the direction sought with a large enough effect; inconclusive = small, poorly fitted or top-dose-only effect, or another doubt; inactive = no such curve, though single readings can be large; an effect the other way counts as inactive or inconclusive.

SMILES	NS1 inh	Sm TGR inh	AMA1 RON2 block	Pf growth 96h	Pf growth 48h
CCCC(NS(=O)(=O)c1ccc(-c2ccc(=O)[nH]n2)s1)c1cccs1 (stereo unspecified)	0	0	0	?	0
COc1cc(OC)c(NC(=O)C2CCN(C(=O)c3sc4nc[nH]c(=O)c4c3C)CC2)cc1Cl	-	0	-	-	-
Cc1ccc(-c2n[nH]c(=S)n2/N=C/c2ccc(C)s2)cc1	0	0	0	12µM	12µM
Cc1nc2cc(-c3ccsc3-n3c(C)ccc3C)[nH]n2c(=O)c1Cl	0	0	0	15µM	-
CCCCn1nnnc1C(c1ccccc1)N1CCN(c2ccc(C(F)(F)F)cn2)CC1 (stereo unspecified)	-	-	0	-	-
O=C(NCc1cccnc1)c1ccccc1NS(=O)(=O)c1ccc(Br)cc1	-	-	0	-	-
COc1ccc(Nc2cc(C)c3cc([N+](=O)[O-])ccc3n2)cc1	0	0	0	0	0[0.00184 µM]
CC1CCc2[nH]c3ccc(C(=O)N4CCCC(C(F)(F)F)C4)cc3c2C1 (stereo unspecified)	-	0	?	?	?
CC(NC(=O)COC(=O)C1CSC2(C)CCC(=O)N12)C12CC3CC(CC(C3)C1)C2 (stereo unspecified)	0	0	?	0	0
COC(=O)c1ccc(CNC(=O)C2CCC(=O)N(CCc3ccccc3)C2)cc1 (stereo unspecified)	0	0	0	?	0
Cc1ccc(NC(=O)c2cccc(NC(=O)/C=C/c3ccco3)c2)cc1C	0	45µM	0	?	0
Cc1cc(C)cc(NC(=O)CCCN2C(=O)C(c3ccccc3)Oc3cccnc32)c1 (stereo unspecified)	0	0	0	3.7µM	?
O=C1C2CCCN2C(c2cccnc2)N1c1ccc(Cl)c(Cl)c1 (stereo unspecified)	0	0	0	0	?
CCn1c(SCC(=O)c2ccc(F)cc2)nnc1-c1ccoc1C	?	40µM	0	0	0
Cc1cc(N2CCN(c3ccccc3)CC2)n2nnnc2n1	0	0	0	0	0
O=[N+]([O-])c1c(Nc2ccccc2O)cc(Cl)c2nonc12	0	0.63µM	0	0	12µM
Cn1nnnc1SCC(=O)N1CCOCC1	0	0	0	?	0
Cc1ccc(NC(=O)c2cccc(S(=O)(=O)N(C)C3CCCCC3)c2)nc1	-	0	0	9.28µM	5.22µM
Cc1cccc(N(C(=O)c2snc(C(N)=O)c2N)C(C(=O)NC2CCCC2)c2ccco2)c1 (stereo unspecified)	0	0	0	0	?
CC=CC1OCC(CC)C(CCC)O1 (stereo unspecified)	-	-	0	-	-
COc1ccccc1CC(=O)Nc1ccc(NC(=O)c2cccs2)cc1	0	0	0	?	0
COCCn1c(SCc2cccnc2)nnc1-c1ccco1	0	28µM	?	9.3µM	0
O=C(/C=C/c1ccco1)N1CCN(S(=O)(=O)c2cccs2)CC1	0	3.5µM	0	?	?
Cc1ccc(CNC(=O)CCc2c(C)nc3c(-c4ccc(F)cc4)c(C)nn3c2C)cc1	-	0	-	-	-
Cc1ccc(N2CCN(c3ccc(C)cc3)C2c2cccnc2)cc1	0	0	0	1.3µM	-
SMILES	NS1 inh	Sm TGR inh	AMA1 RON2 block	Pf growth 96h	Pf growth 48h
COc1ccccc1/C=N/NC(=O)C1=NNC(c2ccccc2)(c2ccccc2)C1	0	?	-	?	7.4µM
O=C(O)CC/C(=C\c1cc([N+](=O)[O-])ccc1Cl)c1nc2ccccc2s1	0	0	0	0	0
Cc1ccc(/C=C/C(=O)Nc2cc(=O)n(C)c(=O)n2C)o1	0	7.9µM	0	0	0
Cc1cc(NC(=O)CSc2nnc(-c3ccccc3)n2Cc2ccco2)no1	0	0	0	?	?
O=C(Nc1nc2cc3c(cc2s1)OCCO3)c1ccc([N+](=O)[O-])o1	0	0	0	8.28µM	0
CNC[C@H](O)c1ccc(OC(=O)C(C)(C)C)c(OC(=O)C(C)(C)C)c1	-	-	-	3.2µM	?
CCC(C)COC(=O)C(C#N)c1nc2ccccc2nc1N1CCCCC1 (stereo unspecified)	0	0	0	0	?
CCn1c(C)c(P(c2ccccc2)c2ccccc2)[n+]2ccccc12	-	0	0	8.3µM	1.5µM
FC(F)(F)c1ccc(-n2cnc3ccccc32)nc1	0	0	0	0	0
O=C(CCc1nnc(C2(c3ccc(Cl)cc3)CCC2)o1)NC1CC1	0	0	0	0	10µM
COc1ccc(OC)c(-c2cn(S(=O)(=O)c3ccccc3)nc2N)c1	0	0	0	15µM	-
O=C(C(=O)N1CCN(c2cccc(Cl)c2)CC1)N1CCCCC1	0	0	0	0	0
O=C(Nc1ccccc1)Nc1ccc(Cl)c([N+](=O)[O-])c1	0	0	0	0	?
Cc1occc1-c1nnc(SCC(=O)NCc2cccs2)n1CC1CCCO1 (stereo unspecified)	0	0	0	5.2µM	?
CCOCCCNC(=O)N[C@H](C(=O)OC)C(C)CC (stereo partly specified)	0	0	0	?	?
CCn1c(SCC(=O)Nc2ccccc2-c2ccccc2)nnc1-c1ccoc1C	0	0	0	12µM	?
CCOC(=O)C1(CC2CC2)CCN(Cc2cnc(-c3ccc(OC)cc3)nc2)CC1	0	0	0	?	?
Clc1cccc(N2CCNCC2)c1	0	0	0	13µM!	?
O=C(Nc1sc2c(c1-c1nc3ccccc3[nH]1)CCCC2)C1CCCC1	0	0	0	13.1µM	11.7µM
CCOc1ccc(Oc2ccccc2NC(=O)C2=COCCO2)cc1	-	0	0	?	?
COc1ccc(CCN2CN(S(=O)(=O)c3ccccc3)c3nc4ccccc4nc32)cc1OC	0	0	0	?	?
CC1CCN(C(=O)CN(c2ccc3c(c2)OCCO3)S(=O)(=O)c2ccccc2)CC1	0	0	0	0	?
CCOC(=O)C(=CN=C(N)Nc1nc2ccccc2o1)C(=O)OCC	0	0	0	10µM	0
CCCCOP(=O)(c1ccc(N(C)C)cc1)C(Nc1ccccc1)c1ccccc1 (stereo unspecified)	0	0	?	15µM	?
C=CCNS(=O)(=O)c1ccc(OCC(=O)OCC)cc1	0	0	0	2.3µM	0

Screening results: PubChem BioAssay, National Center for Advancing Translational Sciences (NCATS)
